PubChem BioAssay (NCATS)
Inconclusive results are not listed. Unless noted, calls follow the shape of the dose curve; as a rule, active = well fitted curve in either direction with a large enough effect (not every such curve was filed as active); inconclusive = small, poorly fitted or top-dose-only effect, or another doubt; inactive = flat fitted curve, though single readings scatter.

Key:
[1] = AP1 Signaling Pathway (AID 357); settings: ME-180 AP-1-bla reporter, EGF-induced, beta-lactamase ratio, 5 h; at 17.2 µM (top of the series) unless noted;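 also: ME-180 reporter cells stimulated with EGF at its EC50 level; % is scaled to controls: 0 for no effect and ±100 for the full control effect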
Outline: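 Cells are seeded overnight, exposed to compound titrations and an EC50 level of EGF for 5 hours at 37 °C, then loaded with CCF4 dye for 2.5 hours. Beta-lactamase activity under the AP-1 element is read as a blue/green ratio.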

[2] = NFAT Signaling Pathway (AID 444); settings: Jurkat NFAT-bla M1, carbachol, beta-lactamase ratio, 5 h; at 17.2 µM (top of the series) unless noted;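 also: carbachol stimulus at about its EC50 of 1 µM final; % is scaled to controls: 0 for no effect and ±100 for the full control effect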
Outline: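 Jurkat cells carrying an NFAT-driven β-lactamase reporter and co-transfected muscarinic M1 receptor were treated with compound plus carbachol (1 uM final, an EC50 level) for 5 h at 37 °C. CCF4 loading followed for 1 h at RT; 460/530 nm ratio gave %activity.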

[3] = Stat Signaling Pathway (AID 446); settings: ME-180 SIE beta-lactamase reporter, IL-6 stimulated, 5 h; at 17.2 µM (top of the series) unless noted;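 also: ME-180 cervical cancer cells given 40 pM IL-6 alongside compound; SIE-controlled beta-lactamase reporter measured as 460/530 nm FRET emission ratio; % is scaled to controls: 0 for no effect and ±100 for the full control effect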
Outline: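 Screening format detects activators and inhibitors alike: ME-180 SIE-bla cells stimulated at 40 pM IL-6 for 5 hrs with compound, then dual-emission beta-lactamase read at 405 nm excitation.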

[4] = target: Glucocorticoid receptor (Homo sapiens) (UniProt P04150); assay: GR-GFP Redistribution (AID 450;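 active = compounds whose dose series gives a full or clear partial fitted curve of increased nuclear translocation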; also: potency is read from the fitted curve at half-maximal effect)
[5] = qHTS Assay for Identification of Small Molecule Agonists for Hypoxia Response Element Signaling Pathway (AID 914; active = well fitted activation curve with a large enough effect in the signal ratio, with a control signal flat, not every such curve was filed as active; the % refers to the signal ratio; also: % of control where 0% means no effect); settings: ME-180 (cervical carcinoma) HRE-bla reporter, beta-lactamase ratio, CoCl2, 17 h; activation: stronger effect = higher value
Outline: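 HRE-bla ME-180 assay for agonist-like enhancement of an EC50 CoCl2 stimulus: 17 h at 37 degrees Celsius, CCF4 for 2.5 h, ratiometric 460/530 nm signal converted to %Activity and fitted to AC50.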

Sequence of Glucocorticoid receptor (Homo sapiens) (P04150 whole entry, looked up): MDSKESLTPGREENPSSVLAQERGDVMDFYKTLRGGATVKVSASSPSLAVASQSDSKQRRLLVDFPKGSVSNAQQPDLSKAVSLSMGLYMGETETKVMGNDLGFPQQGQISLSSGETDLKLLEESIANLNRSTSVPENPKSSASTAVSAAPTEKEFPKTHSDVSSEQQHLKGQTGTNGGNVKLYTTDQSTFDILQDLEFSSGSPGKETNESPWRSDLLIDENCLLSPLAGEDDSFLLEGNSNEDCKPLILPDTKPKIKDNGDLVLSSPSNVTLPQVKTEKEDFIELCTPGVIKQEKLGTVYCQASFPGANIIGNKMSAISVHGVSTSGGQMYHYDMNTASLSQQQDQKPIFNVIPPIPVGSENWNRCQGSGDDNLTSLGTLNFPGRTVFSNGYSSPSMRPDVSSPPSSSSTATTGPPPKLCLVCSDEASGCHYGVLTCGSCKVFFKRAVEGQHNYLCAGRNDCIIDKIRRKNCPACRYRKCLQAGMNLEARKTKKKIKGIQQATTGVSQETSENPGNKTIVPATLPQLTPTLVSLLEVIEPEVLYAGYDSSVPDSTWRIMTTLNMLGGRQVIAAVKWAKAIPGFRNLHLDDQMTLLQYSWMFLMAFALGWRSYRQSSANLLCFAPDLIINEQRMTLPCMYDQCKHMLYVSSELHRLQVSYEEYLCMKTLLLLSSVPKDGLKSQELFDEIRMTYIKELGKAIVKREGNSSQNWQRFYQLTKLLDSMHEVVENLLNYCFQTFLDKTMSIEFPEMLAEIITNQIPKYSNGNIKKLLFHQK

Cc1cc(C)n(C(=O)CN2C(=O)CCC2=O)n1
inactive: activity change, negative = inhibition [1] 14.2% | activity change, negative = inhibition [2] 0.324% | activity, negative = inhibition [3] 3.71% | Potency [4] > 20.6 µM | activation [5] 6.68%

COC(=O)c1sc(NC(C)=O)c(C(=O)OC)c1C
inactive: activity change, negative = inhibition [1] 2.69% | activity change, negative = inhibition [2] 2.63% | activity, negative = inhibition [3] 1.36% | Potency [4] > 20.6 µM | activation [5] 21.1%

N#CC12CCCCC1CC1CCCCC1(C#N)N2Cc1cccnc1 (stereo not given)
inactive: activity change, negative = inhibition [1] 11.8% | activity change, negative = inhibition [2] -6.79% | activity, negative = inhibition [3] 4.8% | Potency [4] > 20.6 µM | activation [5] 9.28%

CCc1nc(NCC2CCCO2)c(C#N)c2c1COC(C)(C)C2 (stereo not given)
inactive: activity change, negative = inhibition [1] -25.1% | activity change, negative = inhibition [2] -16.2% | activity, negative = inhibition [3] -2.2% | Potency [4] > 20.6 µM | activation [5] -11.3%

CCOc1ccc(NC(=O)CSC2=C(C#N)C(c3ccc4c(c3)OCO4)CC(=O)N2)cc1 (stereo not given)
inactive: activity change, negative = inhibition [1] -17.2% | activity change, negative = inhibition [2] -5.95% | activity, negative = inhibition [3] -3.62% | Potency [4] > 20.6 µM | activation [5] -0.0576%

COc1ccc(C2C(C#N)=C(N)Oc3n[nH]c(C)c32)cc1CSc1ccccn1 (stereo not given)
inactive: activity change, negative = inhibition [1] -15.2% | activity change, negative = inhibition [2] 13.4% | activity, negative = inhibition [3] -27.9% | Potency [4] > 20.6 µM | activation [5] -21.4%

O=C(O)CCN(CCC(=O)O)c1nnc(SCc2ccccc2)s1
inactive: activity change, negative = inhibition [1] 8.29% | activity change, negative = inhibition [2] 12.2% | activity, negative = inhibition [3] 11.2% | Potency [4] > 20.6 µM | activation [5] 24.5%

COc1cccc(Cn2c(Oc3ccccc3)nc3c2c(=O)n(C)c(=O)n3C)c1
inactive: activity change, negative = inhibition [1] -23.1% | activity change, negative = inhibition [2] -10.8% | activity, negative = inhibition [3] -11.1% | Potency [4] > 20.6 µM | activation [5] -17.4%

COc1ccc2c(c1)c(C(=O)CN1CCOCC1)c(C)n2C
inactive: activity change, negative = inhibition [1] 12% | activity change, negative = inhibition [2] 0.787% | activity, negative = inhibition [3] 10.6% | Potency [4] > 20.6 µM | activation [5] 8.25%

Cn1c2c(c(=O)n(C)c1=O)C(NC(=O)C(C)(C)C)(C(F)(F)F)C(=O)N2 (stereo not given)
inactive: activity change, negative = inhibition [1] -5.62% | activity change, negative = inhibition [2] -2.4% | activity, negative = inhibition [3] 6.52% | Potency [4] > 20.6 µM | activation [5] 8.6%

CCN(CC)CCNc1ncnc2c1[nH]c1ccc(OC)cc12
inactive: activity change, negative = inhibition [1] 7.05% | activity change, negative = inhibition [2] -11.4% | activity, negative = inhibition [3] 3.82% | Potency [4] > 20.6 µM | activation [5] 2.09%

CC(C)OCCCNc1ncnc2c1cnn2-c1ccccc1
inactive: activity change, negative = inhibition [1] -19.6% | activity change, negative = inhibition [2] 12.4% | activity, negative = inhibition [3] -0.244% | Potency [4] > 20.6 µM | activation [5] -23.4%

O=C(NC1(C(F)(F)F)C(=O)Nc2c1c(=O)[nH]c(=O)n2Cc1ccco1)C1CCCCC1 (stereo not given)
inactive: activity change, negative = inhibition [1] -8.35% | activity change, negative = inhibition [2] -10.2% | activity, negative = inhibition [3] -2.02% | Potency [4] > 20.6 µM | activation [5] -5.1%

Cc1ccc(-n2c(SCC(=O)NCc3ccco3)nc3nc4c(cc3c2=O)COC(C)(C)C4)cc1
inactive: activity change, negative = inhibition [1] -7.85% | activity change, negative = inhibition [2] -16.8% | activity, negative = inhibition [3] -3.2% | Potency [4] > 20.6 µM | activation [5] -23.6%

O=C(NC1CCCCC1)[C@H](O)[C@@H](O)C(=O)NC1CCCCC1
inactive: activity change, negative = inhibition [1] 8.04% | activity change, negative = inhibition [2] 0.354% | activity, negative = inhibition [3] 4.25% | Potency [4] > 20.6 µM | activation [5] 12.1%

CC(C)Oc1ccc(/C(O)=C2/C(=O)C(=O)N(CCN(C)C)C2c2ccco2)cc1 (stereo not given)
inactive: activity change, negative = inhibition [1] -1.52% | activity change, negative = inhibition [2] -2.83% | activity, negative = inhibition [3] 8.49% | Potency [4] > 20.6 µM | activation [5] -2.15%

Cc1cc(OCC(=O)Nn2cnnc2)ccc1Br
inactive: activity change, negative = inhibition [1] 11.6% | activity change, negative = inhibition [2] -7.1% | activity, negative = inhibition [3] 4.67% | Potency [4] > 20.6 µM | activation [5] 8.36%

COc1ccc(C2CC(=O)c3sc(N)nc3C2)cc1 (stereo not given)
inactive: activity change, negative = inhibition [1] -9.21% | activity change, negative = inhibition [2] 5.45% | activity, negative = inhibition [3] 3.6% | Potency [4] > 20.6 µM | activation [5] -11%

C=C(C)CN(CC)CCC(=O)Nc1ccc(OC)cc1OC
inactive: activity change, negative = inhibition [1] -7.43% | activity change, negative = inhibition [2] 3.18% | activity, negative = inhibition [3] 6.14% | Potency [4] > 20.6 µM | activation [5] -8.71%

O=C(CSc1nnc(-c2ccco2)c(-c2ccco2)n1)Nc1ccccc1
inactive: activity change, negative = inhibition [1] 3.29% | activity change, negative = inhibition [2] -3.07% | activity, negative = inhibition [3] -9.01% | Potency [4] > 20.6 µM | activation [5] -14.8%

CC1=CC(c2ccccc2)n2nc(N3C(=O)C4CC=CCC4C3=O)nc2N1 (stereo not given)
inactive: activity change, negative = inhibition [1] 0.952% | activity change, negative = inhibition [2] 13.9% | activity, negative = inhibition [3] 11.6% | Potency [4] > 20.6 µM | activation [5] 6.95%

N#Cc1nc(COc2ccccc2)oc1N1CCCC1
inactive: activity change, negative = inhibition [1] -20.4% | activity change, negative = inhibition [2] 4.75% | activity, negative = inhibition [3] 0.032% | Potency [4] > 20.6 µM | activation [5] -0.614%
